Test results published in PubChem BioAssay (EPA / NIEHS).
Several values for one entry are separate records, joined by “and”; a condition that tells them apart may be missing. Equal entries are not always repeated. Inconclusive results are not listed. Activity calls are given as the source filed them. The calls were made as follows, unless noted: active = hit-call score of the fitted dose curve at least 0.9, where 1 is the maximum; inactive = score below 0.9.

Assays:
[1] = biological target: Paired box protein Pax-6 (Homo sapiens) (UniProt P26367); assay: ATG_Pax6_CIS: Attagene CIS-FACTORIAL HepG2 Assay for human Paired Box 6 (PAX6) (AID 2282956); details: HepG2 CIS-FACTORIAL PAX6 reporter transcription, RNA readout; actives raise or lower the signal
Paired box protein Pax-6 (Homo sapiens), sequence (P26367 whole entry, looked up): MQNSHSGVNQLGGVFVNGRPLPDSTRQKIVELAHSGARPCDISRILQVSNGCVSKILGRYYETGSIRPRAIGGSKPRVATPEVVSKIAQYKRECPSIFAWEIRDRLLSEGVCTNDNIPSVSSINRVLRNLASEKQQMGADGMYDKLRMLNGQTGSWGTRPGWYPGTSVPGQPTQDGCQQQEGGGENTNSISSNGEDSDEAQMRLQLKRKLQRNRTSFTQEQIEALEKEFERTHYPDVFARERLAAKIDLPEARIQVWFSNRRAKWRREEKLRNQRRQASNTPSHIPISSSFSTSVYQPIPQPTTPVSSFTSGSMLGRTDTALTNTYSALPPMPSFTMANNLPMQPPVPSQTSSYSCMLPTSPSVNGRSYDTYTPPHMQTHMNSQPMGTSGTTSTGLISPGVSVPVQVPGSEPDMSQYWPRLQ
Summary of the method: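 Transient MRTU transfection of HepG2 → compound exposure 24 h → TriZol RNA, oligo(dT) RT → PCR, 6-FAM primer extension, HpaI cut → capillary electrophoresis; activity fitted both directions against DMSO.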

[2] = ATG_PXRE_CIS: Attagene CIS-FACTORIAL HepG2 Assay for human Pregnane X Receptor Element (PXRE) (AID 2282957); details: HepG2 Attagene CIS-FACTORIAL PXRE reporter, mRNA; actives raise or lower the signal
Summary of the method: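 Transiently transfected HepG2 cells were dosed and incubated for 24 h. RNA was then isolated, DNase-treated, reverse-transcribed and reporter sequences amplified. Labeled, HpaI-digested fragments were quantified by capillary electrophoresis against DMSO.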

[3] = ATG_RORE_CIS: Attagene CIS-FACTORIAL HepG2 Assay for human RAR-related Orphan Receptor Element (RORE) (AID 2282959); details: HepG2 Attagene cis-factorial RORE reporter, mRNA; actives raise or lower the signal
Summary of the method: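 Transfect HepG2 with MRTUs; treat 24 h; extract RNA; RT with oligo(dT); PCR with reporter-specific primers; 6-FAM primer extension; HpaI digest 2 h at 37 C; capillary electrophoresis. Fit vs DMSO, bidirectional.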

[4] = ATG_Sox_CIS: Attagene CIS-FACTORIAL HepG2 Assay for human SRY-box transcription factor (SOX) (AID 2282960); details: HepG2 Attagene cis-factorial SOX reporter, mRNA; actives raise or lower the signal
Summary of the method: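 Fluorescence-labelled cDNA fragments from reporter transcripts, sized by CE, give the signal. Cells: HepG2, transiently transfected with cis-regulated reporter units. Exposure 24 h; DMSO negative control; bidirectional curve fitting.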

[5] = biological target: Transcription factor Sp1 (Homo sapiens) (UniProt P08047); assay: ATG_Sp1_CIS: Attagene CIS-FACTORIAL HepG2 Assay for human Specificity Protein 1 (Sp1) (AID 2282961); details: HepG2 Sp1 cis-reporter transcription, actives raise or lower the signal
Transcription factor Sp1 (Homo sapiens), sequence (P08047 whole entry, looked up): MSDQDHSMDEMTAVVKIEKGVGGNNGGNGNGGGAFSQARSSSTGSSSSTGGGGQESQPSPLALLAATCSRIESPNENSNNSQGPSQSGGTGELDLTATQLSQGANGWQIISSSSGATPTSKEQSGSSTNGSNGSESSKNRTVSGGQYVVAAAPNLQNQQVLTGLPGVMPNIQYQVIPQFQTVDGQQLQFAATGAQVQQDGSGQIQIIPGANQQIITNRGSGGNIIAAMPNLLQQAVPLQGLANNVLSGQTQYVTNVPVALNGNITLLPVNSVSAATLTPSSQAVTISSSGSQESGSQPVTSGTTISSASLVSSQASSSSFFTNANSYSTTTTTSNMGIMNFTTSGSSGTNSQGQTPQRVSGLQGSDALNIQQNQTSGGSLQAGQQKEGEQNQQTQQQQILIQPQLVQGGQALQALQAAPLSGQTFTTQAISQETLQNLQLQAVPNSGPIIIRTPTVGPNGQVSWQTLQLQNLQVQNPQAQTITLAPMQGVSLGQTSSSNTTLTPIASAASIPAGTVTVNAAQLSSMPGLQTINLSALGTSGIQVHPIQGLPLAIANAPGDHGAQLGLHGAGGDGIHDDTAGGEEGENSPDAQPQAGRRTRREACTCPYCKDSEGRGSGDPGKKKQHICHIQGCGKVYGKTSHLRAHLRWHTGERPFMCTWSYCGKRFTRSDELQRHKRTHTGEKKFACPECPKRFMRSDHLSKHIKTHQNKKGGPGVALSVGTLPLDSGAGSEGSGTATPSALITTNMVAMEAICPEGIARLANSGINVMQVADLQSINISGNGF
Summary of the method: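 Chemicals are dosed onto HepG2 cells transfected with multiple cis-promoter reporter constructs, and after 24 h reporter RNA is reverse-transcribed, PCR-amplified and resolved by capillary electrophoresis for fluorescence quantitation; activity is scored up or down against DMSO.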

[6] = biological target: Signal transducer and activator of transcription 3 (Homo sapiens) (UniProt P40763); assay: ATG_STAT3_CIS: Attagene CIS-FACTORIAL HepG2 Assay for human Signal Transducer and Activator of Transcription 3 (STAT3) (AID 2282963); details: HepG2, Attagene cis-factorial STAT3 reporter transcription; actives raise or lower the signal
Signal transducer and activator of transcription 3 (Homo sapiens), sequence (P40763 whole entry, looked up): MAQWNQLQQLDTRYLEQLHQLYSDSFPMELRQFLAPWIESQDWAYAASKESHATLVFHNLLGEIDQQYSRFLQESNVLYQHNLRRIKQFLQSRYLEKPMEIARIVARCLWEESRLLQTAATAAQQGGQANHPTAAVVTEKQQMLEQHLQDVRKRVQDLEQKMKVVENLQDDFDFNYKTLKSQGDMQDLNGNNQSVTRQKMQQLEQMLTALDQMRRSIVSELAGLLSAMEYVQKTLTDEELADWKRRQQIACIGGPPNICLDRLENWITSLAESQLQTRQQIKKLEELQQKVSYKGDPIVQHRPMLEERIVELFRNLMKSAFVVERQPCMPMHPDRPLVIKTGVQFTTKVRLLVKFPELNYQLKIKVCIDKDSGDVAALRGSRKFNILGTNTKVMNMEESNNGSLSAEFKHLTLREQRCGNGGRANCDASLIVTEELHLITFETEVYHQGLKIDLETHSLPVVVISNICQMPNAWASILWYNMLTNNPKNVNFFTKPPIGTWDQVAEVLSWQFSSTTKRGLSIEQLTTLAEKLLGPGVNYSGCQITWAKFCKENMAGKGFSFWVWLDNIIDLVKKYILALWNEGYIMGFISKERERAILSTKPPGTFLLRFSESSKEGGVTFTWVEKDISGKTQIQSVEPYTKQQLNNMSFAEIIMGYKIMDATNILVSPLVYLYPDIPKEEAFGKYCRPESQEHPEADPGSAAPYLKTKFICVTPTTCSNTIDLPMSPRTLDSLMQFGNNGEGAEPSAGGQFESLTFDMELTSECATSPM
Summary of the method: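 HepG2 cells transiently transfected with cis-element-driven multiple reporter transcription units; after 24 h chemical exposure, reporter mRNA measured by RT-PCR, 6-FAM primer-extension labelling, HpaI digestion and capillary electrophoresis. Bidirectional fitting versus DMSO baseline.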

[7] = ATG_TA_CIS: Attagene CIS-FACTORIAL HepG2 Assay for human TA Basal Promoter (AID 2282964); details: HepG2 Attagene CIS-factorial TA basal promoter reporter; actives raise or lower the signal
Summary of the method: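 HepG2 cells transiently transfected with multiple reporter units under cis promoter elements, reporting endogenous transcription factor activity; this endpoint tracks the TA basal promoter as background control. Reporter mRNA after 24 h dosing measured by RT-PCR/capillary electrophoresis; bidirectional fits versus DMSO.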

[8] = ATG_TCF_b_cat_CIS: Attagene CIS-FACTORIAL HepG2 Assay for human T-Cell-Factor with beta-catenin (TCF/b-cat) (AID 2282965); details: HepG2 TCF/beta-catenin cis-reporter transcription, actives raise or lower the signal
Summary of the method: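 HepG2 cells transiently transfected with multiple cis-promoter-regulated reporter transcription units, so endogenous transcription factor activity is measured. Reporter mRNA read 24 hours after dosing by RT-PCR, fluorescent labelling and capillary electrophoresis; bidirectional fitting against DMSO.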

[9] = ATG_TAL_CIS: Attagene CIS-FACTORIAL HepG2 Assay for human TAL Basal Promoter (AID 2282966); details: HepG2 Attagene cis-factorial TAL promoter reporter; actives raise or lower the signal;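 also: background control endpoint measuring basal TAL promoter reporter mRNA not a specific factor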
Summary of the method: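 Readout: reporter mRNA, fluorescence by CE. System: HepG2, transient multi-reporter transfection, endogenous TF activity. Exposure: 24 h. Analysis: bidirectional, DMSO-normalized; background control.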

[10] = ATG_TGFb_CIS: Attagene CIS-FACTORIAL HepG2 Assay for human Transforming Growth Factor (TGF) (AID 2282967); details: HepG2 Attagene CIS TGFb reporter, mRNA transcription; actives raise or lower the signal
Summary of the method: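 HepG2 cells transiently transfected with cis-promoter-driven multiple reporter units measure endogenous TF activity; reporter mRNA quantified at 24 h by RT-PCR, FAM labeling, HpaI digestion and capillary electrophoresis. Bidirectional fit vs DMSO.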

[11] = ATG_VDRE_CIS: Attagene CIS-FACTORIAL HepG2 Assay for human Vitamin D Receptor Element (VDRE) (AID 2282968); details: HepG2 VDRE cis-reporter transcription, actives raise or lower the signal
Summary of the method: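 HepG2 cells transiently transfected with cis-element reporter units, dosed 24 h; reporter mRNA measured by RT-PCR, 6-FAM labeling, HpaI digestion and capillary electrophoresis. Activity fitted bidirectionally against DMSO baseline.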

[12] = biological target: X-box-binding protein 1 (Homo sapiens) (UniProt P17861); assay: ATG_Xbp1_CIS: Attagene CIS-FACTORIAL HepG2 Assay for human X-box Binding Protein 1 (XBP1) (AID 2282972); details: HepG2 XBP1 cis-element reporter, Attagene multiplex; actives raise or lower the signal
X-box-binding protein 1 (Homo sapiens), sequence (P17861 whole entry, looked up): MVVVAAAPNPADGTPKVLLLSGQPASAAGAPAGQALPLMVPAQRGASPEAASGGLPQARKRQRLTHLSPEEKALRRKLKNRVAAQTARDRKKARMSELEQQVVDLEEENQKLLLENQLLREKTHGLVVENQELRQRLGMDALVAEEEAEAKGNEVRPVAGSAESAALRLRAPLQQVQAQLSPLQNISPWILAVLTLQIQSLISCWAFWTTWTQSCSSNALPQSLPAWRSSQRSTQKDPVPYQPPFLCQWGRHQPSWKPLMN
Summary of the method: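 HepG2, transient MRTU transfection (cis-promoter driven), 24 h compound exposure. Total RNA → oligo(dT) RT → PCR → 6-FAM labeling → HpaI cut → CE. Bidirectional fit vs DMSO.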

[13] = ATG_M_19_TRANS: Attagene TRANS-FACTORIAL HepG2 Assay for M19 Transcription Factor (Internal Marker) (AID 2282974; active = hit-call score of the fitted dose curve at least 0.9, where 1 is the maximum); details: HepG2 Attagene TRANS-FACTORIAL M19 internal marker reporter
Summary of the method: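 Multiplexed TRANS format: HepG2 liver cells bearing transient GAL4-UAS reporter units, chemical treatment 24 h, reporter transcripts quantified by RT-PCR plus capillary electrophoresis. DMSO defines baseline.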

[14] = ATG_GAL4_TRANS: Attagene TRANS-FACTORIAL HepG2 Assay for GAL4 (Internal Marker) (AID 2282976; active = hit-call score of the fitted dose curve at least 0.9, where 1 is the maximum); details: HepG2 Attagene TRANS GAL4 internal marker reporter
Summary of the method: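 Fluorescence from capillary electrophoresis of labelled RT-PCR products quantifies reporter mRNA induction after 24 h dosing of HepG2 cells carrying transfected GAL4-UAS reporter transcription units. Vehicle DMSO serves as baseline.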

[15] = ATG_SREBP_CIS: Attagene CIS-FACTORIAL HepG2 Assay for human Sterol Regulatory Element Binding (SREBP) (AID 2282962); details: HepG2 Attagene cis-factorial SREBP reporter, mRNA; actives raise or lower the signal
Summary of the method: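 Transfected HepG2 (cis-regulated reporter library, endogenous TFs) → compound 24 h → total RNA → oligo(dT) RT → reporter-specific PCR → FAM primer extension, HpaI cut → CE fluorescence. Fit bidirectional vs DMSO.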

[16] = biological target: Nuclear receptor subfamily 1 group I member 3 (Homo sapiens) (UniProt Q14994); assay: ATG_CAR_TRANS: Attagene TRANS-FACTORIAL HepG2 Assay for human Constitutive Androstane Receptor (CAR) (AID 2282969; active = hit-call score of the fitted dose curve at least 0.9, where 1 is the maximum;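 also: activators raise reporter mRNA above DMSO so AC50 marks induction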); details: HepG2 Attagene TRANS-FACTORIAL CAR reporter
Nuclear receptor subfamily 1 group I member 3 (Homo sapiens), sequence (Q14994 whole entry, looked up, the tested form may be a part): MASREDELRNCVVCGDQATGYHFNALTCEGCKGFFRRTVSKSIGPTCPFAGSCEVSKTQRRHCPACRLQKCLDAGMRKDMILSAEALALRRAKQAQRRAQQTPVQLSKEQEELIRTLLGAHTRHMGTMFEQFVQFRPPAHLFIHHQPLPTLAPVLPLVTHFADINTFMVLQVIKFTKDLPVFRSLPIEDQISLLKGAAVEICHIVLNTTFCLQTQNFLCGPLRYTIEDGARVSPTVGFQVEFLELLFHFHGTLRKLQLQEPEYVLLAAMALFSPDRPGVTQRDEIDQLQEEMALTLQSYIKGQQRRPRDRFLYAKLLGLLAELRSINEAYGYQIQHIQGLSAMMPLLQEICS
Summary of the method: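 HepG2 cells transiently transfected with multiplexed GAL4-UAS reporter units expressing chimeric NR-Gal4 proteins; compound exposure 24 h. Reporter mRNA measured by RT-PCR, 6-FAM labelling, HpaI digestion and capillary electrophoresis; gain-of-signal fitted against DMSO baseline.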

[17] = biological target: Estrogen-related receptor gamma (Homo sapiens) (UniProt P62508); assay: ATG_ERRg_TRANS: Attagene TRANS-FACTORIAL HepG2 Assay for human Estrogen-Related Receptor gamma (ERRg) (AID 2282977; active = hit-call score of the fitted dose curve at least 0.9, where 1 is the maximum;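 also: hits increase reporter signal over DMSO so potencies reflect activators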); details: HepG2 Attagene TRANS reporter, ERRg transactivation
Estrogen-related receptor gamma (Homo sapiens), sequence (P62508 whole entry, looked up, the tested form may be a part): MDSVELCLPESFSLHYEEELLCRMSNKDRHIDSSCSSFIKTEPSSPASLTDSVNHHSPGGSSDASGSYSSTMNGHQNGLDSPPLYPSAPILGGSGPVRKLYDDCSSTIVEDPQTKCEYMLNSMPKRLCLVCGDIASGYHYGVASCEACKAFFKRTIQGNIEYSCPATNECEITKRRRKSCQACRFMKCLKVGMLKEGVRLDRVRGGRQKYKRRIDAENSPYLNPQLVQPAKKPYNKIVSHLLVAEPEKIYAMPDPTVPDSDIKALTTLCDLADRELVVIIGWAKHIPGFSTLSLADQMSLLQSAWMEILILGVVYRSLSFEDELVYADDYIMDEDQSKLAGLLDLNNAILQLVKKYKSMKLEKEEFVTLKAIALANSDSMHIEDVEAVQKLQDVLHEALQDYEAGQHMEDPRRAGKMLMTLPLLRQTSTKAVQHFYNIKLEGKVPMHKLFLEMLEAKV
Summary of the method: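 Transient HepG2 transfectants, 24 h compound exposure, GAL4-UAS reporter mRNA by RT-PCR/6-FAM labelling/capillary electrophoresis; positive direction vs DMSO.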

[18] = biological target: Estrogen receptor (Homo sapiens) (UniProt P03372); assay: ATG_ERa_TRANS: Attagene TRANS-FACTORIAL HepG2 Assay for human Estrogen Receptor alpha (ERa) (AID 2282970; active = hit-call score of the fitted dose curve at least 0.9, where 1 is the maximum); details: HepG2 Attagene TRANS ERa GAL4 reporter, mRNA
Estrogen receptor (Homo sapiens), sequence (P03372 whole entry, looked up, the tested form may be a part): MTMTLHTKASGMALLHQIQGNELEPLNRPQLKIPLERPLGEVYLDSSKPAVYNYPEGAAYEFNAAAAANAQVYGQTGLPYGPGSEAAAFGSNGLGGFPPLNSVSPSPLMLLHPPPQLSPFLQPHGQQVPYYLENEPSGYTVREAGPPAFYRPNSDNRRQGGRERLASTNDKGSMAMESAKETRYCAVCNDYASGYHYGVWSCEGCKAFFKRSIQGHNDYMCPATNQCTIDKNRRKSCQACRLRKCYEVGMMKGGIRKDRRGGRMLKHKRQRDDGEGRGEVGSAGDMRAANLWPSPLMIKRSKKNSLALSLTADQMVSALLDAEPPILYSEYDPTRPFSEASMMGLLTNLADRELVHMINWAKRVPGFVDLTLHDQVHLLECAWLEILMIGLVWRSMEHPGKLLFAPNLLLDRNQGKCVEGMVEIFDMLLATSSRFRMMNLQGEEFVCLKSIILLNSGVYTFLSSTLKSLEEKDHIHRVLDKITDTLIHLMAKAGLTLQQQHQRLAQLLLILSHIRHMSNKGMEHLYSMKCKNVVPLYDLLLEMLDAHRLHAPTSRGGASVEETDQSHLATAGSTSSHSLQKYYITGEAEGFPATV
Summary of the method: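 Transactivation via ERa-Gal4 chimera in HepG2; 24 hour incubation; reporter mRNA detected by fluorescence RT-PCR and capillary electrophoresis.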

[19] = ATG_PPRE_CIS: Attagene CIS-FACTORIAL HepG2 Assay for human Peroxisome Proliferator-activated Response Element (PPRE) (AID 2282958); details: HepG2 PPRE cis-element reporter, Attagene transcription factor profiling; actives raise or lower the signal
Summary of the method: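 DMSO served as negative control and baseline for bidirectional curve fitting. Signal came from PPRE-regulated reporter mRNA in HepG2 cells, measured 24 h post-dosing by RT-PCR, 6-FAM primer extension and capillary electrophoresis.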

Measured: AC50

CC(=O)CC(c1ccccc1)c1c(O)c2ccccc2oc1=O (configuration not stated)
active: [2] 59.1 µM and 59.7 µM
not listed: [15] | [16] | [17] | [18] | [19]
inactive: all other assays above

CC(C)(C)c1ccccc1
not listed: [13] | [14] | [18] | [19]
inactive: all other assays above

Cc1ccc(C(C)(C)C)c(O)c1
inactive: [3] | [6] | [7] | [9] | [10] | [17]
active: [1] 152 µM | [2] 25 µM | [4] 154 µM | [5] 100 µM | [8] 161 µM | [11] 151 µM | [18] 6.64 µM | [12] 139 µM

COC(=O)[C@H]1[C@H]2C[C@@H]3c4[nH]c5cc(OC)ccc5c4CCN3C[C@H]2C[C@@H](OC(=O)c2cc(OC)c(OC)c(OC)c2)[C@@H]1OC
active: [1] 8.41 µM | [8] 7.31 µM
inactive: [19] | [3] | [4] | [5] | [6] | [7] | [9] | [10] | [12]

Cc1c(C)c2c(c(C)c1O)CCC(C)(COc1ccc(CC3SC(=O)NC3=O)cc1)O2 (configuration not stated)
active: [2] 2.01 µM | [8] 18.5 µM | [11] 13.9 µM
not listed: [3] | [14] | [15] | [17] | [19]
inactive: all other assays above

CCc1cc(C2=C(C(=O)O)N(c3ccccc3C(F)(F)F)S(=O)(=O)c3ccccc32)cc2c1OCO2
active: [2] 2.14 µM | [5] 59 µM | [15] 26.6 µM | [8] 122 µM | [11] 11.8 µM
not listed: [13] | [16] | [17] | [18] | [19]
inactive: all other assays above
